# Data from PubChem BioAssay AID602250 (The Scripps Research Institute Molecular Screening Center, 2012).
# The campaign covered roughly 360,000 compounds. About 2,200 (0.61%) were called active.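 Rule for the calls: active = inhibition above a per-plate cutoff, the plate's mean sample inhibition plus 3 SD (cut at about 24% in these data); inactive = the rest.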 Shown is part of a subset that was picked to be rich in actives.
# Test: nonselective inhibitors of ATP calcium response in CHO-K1, primary screen, counter-screen for M1 antagonist project, cell-based, Fluo-8 calcium fluorescence, full deck, 1536-well (AID 602250);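 note: 0% = DMSO plus EC80 ATP and 100% = DMSO alone without ATP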
# Conditions: CHO-K1 parental, ATP-induced calcium, Fluo-8 fluorescence; at 3 µM; hits give high values
row,Compound,inhibition
1,CC(=O)c1c(C)[nH]c(C(=O)COC(=O)c2cccc(S(=O)(=O)N(C)c3ccccc3)c2)c1C,43.1% (active)
2,Cc1cc(NC(=O)Cn2nc(C(F)(F)F)c3c2CCCC3)no1,-9.16% (inactive)
3,CCCN(CC1COc2ccccc2O1)C(=S)Nc1ccc(C)cc1 (stereo unspecified),-5.53% (inactive)
4,CC(C)(C)NC(=O)Cn1nnc(-c2ccccc2Cl)n1,-23% (inactive)
5,CCc1ccccc1N(CC(=O)NCC1CCCO1)C(=O)CCC(=O)Nc1nccs1 (stereo unspecified),-0.55% (inactive)
6,O=C(c1ccc(S(=O)(=O)N2CCCC2)cc1)N1CCN(c2ccccc2F)CC1,-8.35% (inactive)
7,COc1ccc(Cl)cc1NC(=O)CN(C)C(=O)c1cn(-c2ccccc2)nc1-c1cccs1,-12.4% (inactive)
8,N#CCCN(C(=O)Nc1ccc(Cl)c(Cl)c1)C1CCCCC1,5.09% (inactive)
9,O=C(N/N=C/c1ccc(OCC2COCCO2)cc1)c1ccc(Br)cc1 (stereo unspecified),-8.18% (inactive)
10,CS(=O)(=O)c1ccccc1C(=O)Nc1ccc2sccc2c1,-10.2% (inactive)
11,OC(COc1ccccc1)CN1CCN(c2cccc(Cl)c2)CC1 (stereo unspecified),-14.9% (inactive)
12,O=C(N/N=C/c1ccc(OC(=O)c2ccccc2Cl)cc1)c1ccc(O)cc1,24.1% (active)
13,O=C(CN(c1ccc2c(c1)OCCO2)S(=O)(=O)c1ccccc1)Nc1ccc2c(c1)OCO2,30.7% (active)
14,O/N=C(\C[n+]1ccccc1)c1ccc(Br)cc1,-7.88% (inactive)
15,Cc1cc(NC(=O)CCS(=O)(=O)c2ccc(F)cc2)no1,-0.17% (inactive)
16,CCC(=O)N1Cc2cc(C(=O)NCc3cccc(F)c3)nc(-c3cccc(C4=CCCC4)c3)c2[C@H]1CCO,-1.18% (inactive)
17,COc1cc(C(=O)NCc2ccc3c(c2)cc(C)n3C)cc(OC)c1OC,19.1% (inactive)
18,O=C(Nn1cc(C(=O)N2CCN(c3ccccc3F)CC2)c2ccccc2c1=O)c1cnccn1,-2.09% (inactive)
19,COc1ccc(-c2cc(C(=O)N(C)CC(=O)Nc3ccccc3Cl)c3ccccc3n2)cc1OC,7.04% (inactive)
20,COC(=O)Cc1c(O)ccn(Cc2cccc(C(F)(F)F)c2)c1=O,-6.45% (inactive)
21,O[C@H]1C[C@H](c2ccc(Cl)cc2)N(Cc2cccs2)C[C@@H]1n1cc(C2CC2)nn1,-27.1% (inactive)
22,CC(=O)Nc1cccc(/C(C)=N/NC(=O)c2c(-c3ccccc3Cl)noc2C)c1,10.5% (inactive)
23,CCCCCCCCn1c2c(c(=N)c3c1CCC3)CCCC2,32.5% (active)

row,Compound,inhibition
1,O=C(Nc1ccc(-n2cccn2)cc1)C1CCN(Cc2ccsc2)CC1,9.41% (inactive)
2,C=CCNC(=O)/C=C/c1ccc(C(C)C)cc1,-7.72% (inactive)
3,Cc1ccc(S(=O)(=O)N(Cc2ccc(Cl)cc2)c2ccccc2C(=O)NCc2cccnc2)cc1,22.6% (inactive)
4,O=C(NCC1CCCO1)c1cc2c([nH]c3ccccc32)c(-c2ccc(F)cc2)n1 (stereo unspecified),31.3% (active)
5,CCOc1ccc(C(=O)NCC(=O)N2CCN(c3ccc(C(F)(F)F)cn3)CC2)cc1,31.8% (active)
6,Cc1cccc(CSc2nnc(C)c(=O)n2N)c1,-7.07% (inactive)
7,CC(=O)C1=CCC(c2ccccc2)N(S(=O)(=O)c2ccc(C)cc2)C1 (stereo unspecified),-16.2% (inactive)
8,CCOc1ccc(C2NC(=S)NC3=C2CCc2ccccc23)cc1 (stereo unspecified),4.36% (inactive)
9,CC1(C)CC(=O)C2=C(C1)N=C1SCCC(=O)N1C2c1ccc(C(F)(F)F)cc1 (stereo unspecified),-16.7% (inactive)
10,CC(=O)c1cccc(NC(=O)[C@@H](NC(N)=O)C(C)C)c1,-2.68% (inactive)
11,O=C(Nc1ccc(Cl)c(Cl)c1)c1ccccc1NC(=O)C1CC=CCC1C(=O)O (stereo unspecified),3.94% (inactive)
12,COc1cc(OC)cc(C(=O)NC(=S)N2CCN(c3ccc(C(F)(F)F)cc3[N+](=O)[O-])CC2)c1,5.86% (inactive)
13,COc1cc(OC)cc(-c2nnc(SCC(=O)Nc3ccc(C(=O)O)cc3)s2)c1,-8.28% (inactive)
14,CCn1c(=O)c(=O)[nH]c2c(=O)oc3ccc(S(=O)(=O)Nc4ccc(OC)cc4)cc3c21,-7.54% (inactive)
15,CCC1Oc2ccc(Cl)cc2N(CC(=O)O)C1=O (stereo unspecified),-18.5% (inactive)
16,COc1ccc(OC)c(S(=O)(=O)N2CCCC(C(=O)NCCc3ccccc3)C2)c1 (stereo unspecified),-10.1% (inactive)
17,CCSc1nc(O)c(C(c2cccc(OC)c2)c2c(O)nc(SCC)[nH]c2=O)c(=O)[nH]1,-3.25% (inactive)
18,COc1cc(-c2nnc(Cn3cc(C(F)(F)F)ccc3=O)o2)cc(OC)c1OC,27.6% (active)
19,CCC(C)NC(=O)Cn1nc(C(F)(F)F)c2c1CCC2 (stereo unspecified),-24.7% (inactive)
20,COc1cc(Nc2nc3ccc(Cl)cc3n3cnnc23)cc(OC)c1OC,28.9% (active)
21,CCOC(=O)C1(C)CCCN(C(=O)c2cccc(Cl)c2)C1 (stereo unspecified),-16.1% (inactive)
22,NS(=O)(=O)c1ccc(NC(=O)COC(=O)C2(c3ccc(F)cc3)CCCC2)cc1,31.1% (active)
23,CC(NC(=S)Nc1ccc(S(N)(=O)=O)cc1)c1ccc2c(c1)OCO2 (stereo unspecified),9.71% (inactive)

row,Compound,inhibition
1,COc1ccc(Nc2oc(-c3ccccc3Cl)nc2C#N)cc1,-14.3% (inactive)
2,O=C(Nc1ccc(OCCO)cc1)c1csc([C@H]2C[C@H](O)[C@@H](CO)O2)n1,25.4% (active)
3,O=C(COC(=O)C1(c2ccc(F)cc2)CCCC1)N1CCNC1=O,-20.1% (inactive)
4,O=C(COC(=O)c1ccc(F)cc1)NCC1COc2ccccc2O1 (stereo unspecified),-5.85% (inactive)
5,CC1(C(=O)O)CCC(C(=O)Nc2ccc(Cl)c(Cl)c2)C1(C)C (stereo unspecified),-12.5% (inactive)
6,O=C(C1CC1)N1N=C2CCCCC2C1(O)C(F)(F)F (stereo unspecified),3.71% (inactive)
7,COc1ccc(C(=O)NC2CCCc3c2cnn3-c2cccc(C)c2C)c(OC)n1 (stereo unspecified),19.6% (inactive)
8,CC(=O)Nc1ccc(S(=O)(=O)N2CCN(C(=O)c3ccccc3F)CC2)cc1,0.99% (inactive)
9,CCC(C)(C)NC(=O)C(c1ccc(O)cc1)N(C(=O)Cn1nnc2ccccc21)c1ccc(NC(C)=O)cc1 (stereo unspecified),-17.9% (inactive)
10,CCCN(CCc1ccccc1)C1CCc2c(O)cccc2C1 (stereo unspecified),27.5% (active)
11,CC1=C2C(=O)OC(c3ccoc3)C2(C)CCC1 (stereo unspecified),-12.4% (inactive)
12,COc1ccc(C(=O)NC(=S)N2CCNC(=O)C2CC(=O)OC(C)C)cc1 (stereo unspecified),-6.8% (inactive)
13,O=C(COc1ccccc1)N1CCN=C1SCc1cccc(F)c1,-5.27% (inactive)
14,COc1ccc(CNC(=O)COC(=O)C(CCSC)N2C(=O)c3ccccc3C2=O)cc1 (stereo unspecified),-6.61% (inactive)
15,CCC(NC(=O)C1CCCC1)c1ccc(C)cc1 (stereo unspecified),-8.16% (inactive)
16,O=Cc1c(NCCc2cccc(F)c2)c2ccccc2[nH]c1=O,-10.6% (inactive)
17,O=C(Nc1ccc(Cl)cc1)OCc1cc(-c2ccccc2)on1,7.62% (inactive)
18,CCCCCCN1C[C@@H](O)[C@H](n2cc(COC(=O)c3ccccc3)nn2)C[C@@H]1c1ccc(Cl)cc1,0.85% (inactive)
19,N#Cc1c(NCCO)ccc([N+](=O)[O-])c1NCCO,-7.72% (inactive)
20,Oc1cc2c(cc1O)CN(C(=S)NCCc1ccc(Cl)cc1)CCC2,1.38% (inactive)
21,CCCCN1C(=O)C(=O)N(CC(=O)Nc2cccc(C(C)=O)c2)C1=O,10.5% (inactive)
22,CCCCn1nnnc1C(c1cccc(OC)c1OC)N1CCN(C/C=C/c2ccccc2)CC1 (stereo unspecified),-19.7% (inactive)
23,CCc1cc(C(c2ccccc2OC)N2CCOCC2)c(NC(=O)c2ccccc2)s1 (stereo unspecified),24.8% (active)

row,Compound,inhibition
1,CC1(C)CC(=O)C(N=Nc2c(F)cccc2F)=C(O)C1,-15.2% (inactive)
2,CC(=O)Nc1ccc(N2C(=O)CC(Sc3nccc(C)n3)C2=O)cc1 (stereo unspecified),23.8% (active)
3,Cc1ccccc1N(C(=O)Cc1cccs1)C(C(=O)NC1CCCCC1)c1cn(C)nc1C (stereo unspecified),-4.07% (inactive)
4,O=C(c1ccc(S(=O)(=O)NCc2ccco2)cc1)N1CCN(c2ccccc2)CC1,-11.5% (inactive)
5,O=C(CSc1nnnn1-c1ccc2c(c1)CCC2)Nc1ccc2c(c1)OCCO2,16.9% (inactive)
6,CCc1nnc(NC(=O)CSc2nc(SC)ns2)s1,-15.7% (inactive)
7,CCn1c(=S)[nH]c2cc(S(=O)(=O)N3CCOCC3)ccc21,-3.41% (inactive)
8,CCN(CC)CCN1C(=O)C2C(C(=O)Nc3ccc(Br)cc3)C3C=CC2(O3)C1C(=O)NC1CCCCC1 (stereo unspecified),-12.1% (inactive)
9,CN(C)S(=O)(=O)c1cccc(NC(=O)COC(=O)C2(c3ccccc3F)CCCC2)c1,0.69% (inactive)
10,COc1ccc(-c2cc(C(=O)N(C)Cc3ccc(OC)c(OC)c3OC)c3ccccc3n2)cc1OC,26.8% (active)
11,O=C(O)c1ccccc1-c1ccccc1C(=O)Nc1nccs1,-12.8% (inactive)
12,CCOC(=O)c1cnc(SCC(=O)Nc2cccc(OC)c2)nc1N,11.2% (inactive)
13,COc1ccc(S(=O)(=O)NC2(C(F)(F)F)N=C3SCCN3C2=O)cc1 (stereo unspecified),6.7% (inactive)
14,O=C(Nc1nnc(C2CC2)s1)c1ccccn1,-5.35% (inactive)
15,CN1OC[C@@H]2CN(C(=O)c3cccnc3)[C@H](c3ccc(N4CCCCC4)cc3)C[C@@H]21,8.63% (inactive)
16,COc1ccc(F)cc1C(=O)C1CCCN(C(=O)CCc2ccccn2)C1 (stereo unspecified),4.6% (inactive)
17,CN(Cc1nc(-c2cnccn2)no1)Cc1n[nH]c2c1CCCCC2,-7.73% (inactive)
18,Nc1c(C(=O)c2cccs2)sc2nsc(SCCN3CCCCC3)c12,47% (active)
19,COc1ccc(S(=O)(=O)N2CCCCC2)cc1NC(=O)COc1ccccc1,-8.54% (inactive)
20,CCSc1nc(C)c(CCOc2cccc(C)c2)c(=O)[nH]1,11.1% (inactive)
21,Cc1nn(-c2ccccc2)c(C)c1/C=N/NC(=O)CSc1nc2ccccc2c(=O)n1-c1ccccc1,14.8% (inactive)
22,CC(C)N1CCc2c(sc(NC(=O)Cc3ccccc3)c2C#N)C1,24.7% (active)
